Rows were chosen to be rich in hits. Some 21% of all compounds tested hit in one or more screens of this group.
Pf growth 48h = Primary qHTS for delayed death inhibitors of the malarial parasite plastid, 48 hour incubation; P. falciparum luciferase growth in erythrocytes, 48 h; Potency, µM (highest dose often 28.7 µM), hits mostly inhibitors; 310,000 compounds, 5.9% hits; AID 504832, 2011
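Firefly luciferase activity from engineered P. falciparum reports growth; inhibitors lower the luminescent signal. Cultures contained 2% hematocrit erythrocytes at 0.1% final parasitemia.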
NS1 function inh = qHTS Assay for Inhibitors of Influenza NS1 Protein Function; 270,000 compounds, 0.4% hits; Potency, µM (top dose mostly 46.1 µM); calls by dose curve; further: actives are rising curves; nearly all actives have a fitted effect of over 50% in size
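In this qHTS, NS1 from influenza A is expressed in budding yeast, where it slows growth. Cells are switched from glucose to 2% galactose medium (pH 6.0, -URA), treated with compound, and growth recovery is read at OD600.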
Shiga inhibitor = A qHTS for Small Molecule Inhibitors of Shiga Toxin; Vero cells, Shiga toxin protein synthesis inhibition reporter; inhibition, % at 38.7 µM; 290,000 compounds, 9.2% hits; in the data active means inhibition mostly above about 28%, no sharp cut-off; inactive means mostly below about 43%
CHX counter = Cycloheximide Counterscreen for Small Molecule Inhibitors of Shiga Toxin; cell reporter, cycloheximide protein synthesis inhibition counterscreen; max response, %; 300,000 compounds, 12% hits; in the data active means max response mostly above about 13%, no sharp cut-off; inactive means mostly below about 14%; further: read at 38.3 µM for the half of the compounds with a filed dose
Sm TGR block = qHTS Assay for the Inhibitors of Schistosoma Mansoni Peroxiredoxins; Schistosoma mansoni thioredoxin glutathione reductase (TGR), Q962Y6; purified TGR, DTNB reduction, TNB absorbance 405 nm; Potency, µM (highest dose often 114 µM), usual class: inhibitors; 360,000 compounds, 3% hits; further: nearly all actives have a fitted effect of over 60% in size
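TGR 20 nM + NADPH 100 uM (dispensed conc.), cpd preinc 15 min RT; start with NADPH (500 uM addition) then DTNB (15 mM addition). Kinetic TNB absorbance, 405 nm filter. Four-parameter Hill fit across titration.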
Pf growth 96h = Primary qHTS for delayed death inhibitors of the malarial parasite plastid, 96 hour incubation; P. falciparum luciferase reporter growth, 96 h; Potency, µM (titrated, usually from 28.7 µM), most hits filed as inhibitors; 320,000 compounds, 6.9% hits
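Two-generation exposure (96 h) targets delayed-death phenotype. Reporter parasites carrying integrated firefly luciferase, in red cells at 2% hematocrit and 0.05% parasitemia final, kept at 37 C, 5% CO2; luminescence loss indicates inhibition.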
A number is an active result; [ ] = another dose, or the depositor's remark. Unless noted, the call rests on the fitted dose curve; in most records, active means well fitted curve in the direction sought with a large enough effect; inconclusive means small, poorly fitted or top-dose-only effect, or another doubt; inactive means no such curve, though single readings can be large; an effect the other way counts as inactive or inconclusive.

For O=C(Nc1ccc(C(=O)O)cc1)Nc1ccc([N+](=O)[O-])cc1 the results were Pf growth 48h inactive, NS1 function inh inactive, Shiga inhibitor inactive, CHX counter inactive, Sm TGR block inactive and Pf growth 96h inactive.
Screening COc1ccccc1N1CCN(C(=O)c2c(-c3ccccc3)noc2C)CC1 returned Pf growth 48h inactive, NS1 function inh inactive, Shiga inhibitor inactive, CHX counter inactive, Sm TGR block inactive and Pf growth 96h inconclusive.
Screening O=C(NCCCN1CCCC1=O)Nc1ccc(Br)cc1Cl returned Pf growth 48h inactive, NS1 function inh inactive, Shiga inhibitor 38.3, CHX counter 27.9, Sm TGR block inactive and Pf growth 96h 10.4µM.
`COc1ccccc1NC(=O)N1CCOc2ccccc21` gave Sm TGR block inactive.
Screening CCOc1ccc(NC(=O)CN2CCN(c3ccc(Cl)cc3)CC2)cc1 returned Sm TGR block inactive.
For CCC1CCCCN1C(=O)COC(=O)c1n[nH]c2ccccc12 (stereo not drawn) the results were Pf growth 48h inactive, NS1 function inh inactive, Shiga inhibitor inactive, CHX counter 19.2 and Sm TGR block inactive.
`Cc1ccc(S(=O)(=O)N(C)CC(O)Cn2c3ccccc3c3ccccc32)cc1` (stereo not drawn) gave Pf growth 48h inconclusive, NS1 function inh inactive, Shiga inhibitor inactive, CHX counter inactive, Sm TGR block inactive and Pf growth 96h inactive.
For CCC(C)NC(=O)CCCc1nnc2n(CC(C)C)c(=O)c3sccc3n12 (stereo not drawn) the results were Sm TGR block inactive.
CCC1=C(OC(=O)N(CC)CC)N2C(=O)OC(=NCCOC)[C@]2(Cc2ccccc2)[C@H]2C1=CC[C@H]1C(=O)N(C)C(=O)[C@H]12 was read as Pf growth 48h 10µM, NS1 function inh inactive, Shiga inhibitor inactive, CHX counter inactive, Sm TGR block inactive and Pf growth 96h inconclusive.
COc1ccc2c3n(nc2c1)CCN=C3c1ccc(C)cc1 was read as Pf growth 48h inactive, Sm TGR block inactive and Pf growth 96h inconclusive.
`Cc1cc(C)nc(SCC(=O)NN=C2CCCC2)n1` gave Pf growth 48h inactive, Shiga inhibitor inactive, CHX counter inactive, Sm TGR block inactive and Pf growth 96h inactive.
Screening COc1cc(/C=C(\C#N)c2nc3ccccc3[nH]2)cc(Br)c1OCc1ccc(F)cc1 returned Pf growth 48h 3.7µM, NS1 function inh inactive, Shiga inhibitor inactive, CHX counter inactive, Sm TGR block inactive and Pf growth 96h 2.1µM.
For CCN1CCCC1CNC(=O)c1ccc(Sc2ccccc2Cl)c([N+](=O)[O-])c1 (stereo not drawn) the results were Pf growth 48h inconclusive, Shiga inhibitor inactive, CHX counter inactive, Sm TGR block inactive and Pf growth 96h inactive.
`O=C1CC(SC(=NCc2ccc3c(c2)OCO3)Nc2ccccc2)C(=O)N1c1ccccc1` (stereo not drawn) gave NS1 function inh inactive, Shiga inhibitor inactive, CHX counter inactive, Sm TGR block inactive and Pf growth 96h inactive.
O=C(Nc1cccnc1)c1cc(-c2ccccc2)on1 was read as Pf growth 48h inactive, NS1 function inh inactive, Shiga inhibitor inactive, CHX counter inactive, Sm TGR block inactive and Pf growth 96h inactive.
For COC(=O)c1sc(NC(=O)c2oc3ccccc3c2C)nc1C the results were Pf growth 48h inactive, NS1 function inh inactive[9.22 µM], Shiga inhibitor 38, CHX counter 28 and Sm TGR block inactive.
`C=CCn1c(SCC(=O)Nc2ccccc2F)nc2ccccc2c1=O` gave Pf growth 48h inactive, NS1 function inh inactive, Shiga inhibitor inactive, CHX counter inactive, Sm TGR block 79µM and Pf growth 96h inactive.
Screening O=C(c1cc(COc2ccc(F)cc2Cl)on1)N1CCC(c2ccncc2)CC1 returned Pf growth 48h inactive, NS1 function inh inactive, Shiga inhibitor inactive, CHX counter inactive, Sm TGR block inactive and Pf growth 96h inactive.
COc1ccc(CNC(=S)Nc2ccccc2Cl)cc1 was read as Pf growth 48h inactive, NS1 function inh inactive, Shiga inhibitor inactive, CHX counter inactive, Sm TGR block 40µM and Pf growth 96h inactive.
For Cn1c(O)c(N=Nc2ccccc2)c2ccccc21 the results were Pf growth 48h inactive[0.00184 µM], NS1 function inh inactive, Shiga inhibitor inactive, CHX counter inactive, Sm TGR block 44.7µM and Pf growth 96h inactive.
O=C(c1ccoc1)N1CCC2(CC1)Oc1ccc(F)cc1C(=O)C21CC(c2ccccc2)=NO1 (stereo not drawn) was read as Pf growth 48h inconclusive, NS1 function inh inactive, Shiga inhibitor inactive, CHX counter inactive, Sm TGR block inconclusive and Pf growth 96h 12µM.
`Clc1ccc(Cc2nnc(-c3ccccc3Br)o2)cc1` gave Pf growth 48h inactive, NS1 function inh inactive, Shiga inhibitor 39, CHX counter 22, Sm TGR block inactive and Pf growth 96h inactive.
For CCn1ncc(C2=NOC(C(=O)Nc3cc(OC)c(Cl)cc3OC)C2)c1C (stereo not drawn) the results were Pf growth 48h inactive, NS1 function inh inactive, Shiga inhibitor inactive, CHX counter inactive, Sm TGR block inactive and Pf growth 96h inconclusive.
COCC1CCN(C(=O)C2CCC(=O)N(CCc3cccc(F)c3)C2)CC1 (stereo not drawn) was read as Pf growth 48h inactive, NS1 function inh inactive, Shiga inhibitor inactive, CHX counter inactive, Sm TGR block inactive and Pf growth 96h inactive.
Screening COc1ccc(SC[C@H](CC(C)C)N2CCN(C)CCC2=O)cc1 returned Pf growth 48h inactive, NS1 function inh inactive, Shiga inhibitor 75.0, CHX counter 17.1, Sm TGR block inactive and Pf growth 96h inactive.
Screening CCOC(=O)C1CCCN(CCC(=O)Nc2cccc(C)c2)C1 (stereo not drawn) returned Pf growth 48h inactive, NS1 function inh inactive, Shiga inhibitor 82, CHX counter 49, Sm TGR block inactive and Pf growth 96h inactive.
Screening Cc1ccc(S(=O)(=O)N2CCC(C(=O)OCC(=O)N3CCCCC3C)CC2)cc1C (stereo not drawn) returned Pf growth 48h inactive, Sm TGR block inactive and Pf growth 96h inactive.
For COc1ccc(C(=O)Nc2ccccc2C(=O)Nc2ccc(C(=O)O)cc2)cc1 the results were Pf growth 48h inactive, NS1 function inh inactive, Shiga inhibitor inactive, CHX counter 11, Sm TGR block inactive and Pf growth 96h inactive.
`CCCCNCc1cc(Br)c(OCC(=O)N2CCOCC2)c(OC)c1` gave Pf growth 48h inactive, NS1 function inh inactive, Shiga inhibitor inactive, CHX counter inactive, Sm TGR block inconclusive and Pf growth 96h inactive.
COc1ccc(C(=O)NC(=S)Nc2ccc(N3CCN(C(C)=O)CC3)cc2)cc1[N+](=O)[O-] was read as Pf growth 48h inconclusive, NS1 function inh inactive, Shiga inhibitor inactive, CHX counter inactive, Sm TGR block 8.9µM and Pf growth 96h inactive.
CC(C)CNC(=S)N1CCC(NC(=O)c2ccco2)CC1 was read as Pf growth 48h inactive, Shiga inhibitor inactive, CHX counter inactive, Sm TGR block inactive and Pf growth 96h 11.7µM.
`COCCn1c(C)cc(/C=C2\NC(=S)N(C)C2=O)c1C` gave Pf growth 48h inconclusive, NS1 function inh inactive, Shiga inhibitor 47, CHX counter 17, Sm TGR block inactive and Pf growth 96h inconclusive.
`O=C(Nc1ccccc1)OCC1CCCN2CCCCC12` (stereo not drawn) gave Pf growth 48h inactive, NS1 function inh inactive, Shiga inhibitor inactive, CHX counter inactive, Sm TGR block inactive and Pf growth 96h inactive.

Assay outcomes from PubChem BioAssay.
